Assay outcomes deposited in PubChem BioAssay by several laboratories.
Compounds with a hit are over-represented: about 0.9% of the library has one in this group of screens.
BioA inh-1: inhibitors of Mycobacterium tuberculosis BioA enzyme. purified M. tuberculosis BioA enzyme, plate reader. inhibition, % at 9.99 µM. hit rate 0.096% among 360,000; in the data active means inhibition above about 40%
UGM FP inh: inhibitors of M. tuberculosis UDP-galactopyranose mutase; P9WIQ1; purified UGM, fluorescence polarization probe displacement; inhibition, % at 10 µM; hit rate 0.06% among 320,000; AID 504406; in the data active means inhibition above about 10%, passing the limit was not always enough
Target sequence (P9WIQ1 whole entry, looked up): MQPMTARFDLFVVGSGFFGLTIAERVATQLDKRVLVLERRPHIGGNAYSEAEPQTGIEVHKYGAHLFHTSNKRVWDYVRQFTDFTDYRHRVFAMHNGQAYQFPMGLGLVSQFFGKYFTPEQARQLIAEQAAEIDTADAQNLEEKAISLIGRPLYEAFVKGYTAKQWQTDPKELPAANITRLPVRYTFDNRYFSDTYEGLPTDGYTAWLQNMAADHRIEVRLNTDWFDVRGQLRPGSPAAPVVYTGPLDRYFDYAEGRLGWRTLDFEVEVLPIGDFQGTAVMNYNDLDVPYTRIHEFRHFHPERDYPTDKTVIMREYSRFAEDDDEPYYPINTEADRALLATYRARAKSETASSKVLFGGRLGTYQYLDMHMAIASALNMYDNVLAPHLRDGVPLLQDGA
RecA splice inh: Mtb RecA intein splicing inhibition | cell-free RecA intein splicing, fluorescence | inhibition, % (no concentration beside the values) | hit rate 0.75% among 290,000 | AID 2221; in the data active means inhibition above about 30%;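 further: 0% = vehicle wells and 100% = reference inhibitor control wells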
Rv3671c inh: inhibitors of M. tuberculosis serine protease Rv3671c | inhibition, % at 5.96 µM | hit rate 0.048% among 320,000 | P9WHR9; in the data active means inhibition above about 38%;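 further: extracellular domain of Rv3671c used as enzyme; 0% = enzyme with DMSO and 100% = no enzyme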
TcdB GH inh: TcdB glycohydrolase inhibition | TcdB glycohydrolase enzymatic assay, plate reader | P18177 | inhibition, % at 9.99 µM | hit rate 0.24% among 350,000 | AID 652162; in the data active means inhibition above about 10%
FadD28 FP inh: inhibitors of Mycobacterium tuberculosis FadD28 bisubstrate binding; FadD28 bisubstrate probe binding, fluorescence polarization; inhibition, % at 12.5 µM; hit rate 0.22% among 360,000; AID 588549; in the data active means inhibition above about 8.5%, passing the limit was not always enough
Rv3671c cf: confirmation of M. tuberculosis Rv3671c protease inhibitors; hit rate 40% among 140; inhibition, % at 5.96 µM; shares compounds with Rv3671c inh; AID 2761; in the data active means inhibition above about 38%
DNA intercalat: intercalates into DNA, flagged in counter-screen; shares compounds with UGM FP inh; acridine orange-DNA binding, fluorescence polarization; AC50, µM; hit rate 60% among 35; AID 463198;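 active means fitted AC50 no greater than ten times the top concentration tested, cut at about 17 µM in these data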
BioA inh-2: blocks M. tuberculosis BioA aminotransferase. shares compounds with BioA inh-1. purified BioA enzyme, plate reader, dose response. max activity, %. 310 tested, under 10 active. AID 651679;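 further: top concentration of the dilution series was 10 µM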
HepG2 tox 2: cytotoxicity in HepG2 cells; AID 651898; shares compounds with BioA inh-1; 310 tested, under 10 active; max activity, %; plate reader
NIH3T3 tox 5: kills NIH3T3 cells; shares compounds with BioA inh-1; NIH3T3 cytotoxicity, plate reader; activity change, negative = cytotoxicity, % at 26 µM; 310 tested, under 10 active; AID 651900
The depositor's hits bear a star; i = inactive; nt = no result given. Unless noted, how the calls were made is not given here.

SMILES	BioA inh-1	UGM FP inh	RecA splice inh	Rv3671c inh	TcdB GH inh	FadD28 FP inh	Rv3671c cf	others
CC(=O)Nc1ccc(-c2cn3ccsc3n2)cc1	-6	2	-1	-7	nt	-1	nt	DNA intercalat=>35
CC(=O)Nc1ccc(C(=O)NNS(=O)(=O)c2ccc(C)cc2)cc1	-1	1	-2	-13	0	-2	nt
Cc1ccc(Cl)cc1N1CCN(C(=O)C2CCN(S(C)(=O)=O)CC2)CC1	3	6	-1	-11	1	-1	nt	DNA intercalat=>35
O=C1CCN2C=Nc3cccc4ccc1c2c34	-217	39*	-407	-11	nt	1	nt	DNA intercalat=13*
O=C(c1ccc(F)cc1)N1CC(=O)N2[C@H](C1)[C@@H](c1ccc(-c3cccnc3)cc1)[C@@H]2CO	nt	nt	nt	nt	0	nt	nt
Clc1ccc(-c2nc3cnccn3c2Nc2ccc3c(c2)OCO3)cc1	12	-2	4	4	0	-2	nt
Cc1cc(C)n2nc(SCC(=O)N/N=C/c3ccccn3)nc2n1	nt	1	2	76*	nt	-1	-6
C[C@H](CO)N1C[C@H](C)[C@H](CN(C)C(=O)Nc2ccc3c(c2)OCO3)OCCCC[C@H](C)Oc2ccc(NC(=O)c3ccncc3)cc2C1=O	-5	nt	nt	nt	-1	nt	nt
COc1cc2nc(Nc3ccc(C)c(Cl)c3)nc(N)c2cc1OC	-1	4	24	74*	-2	-5	74*
N#CC1(P(=O)(c2ccccc2)c2ccccc2)CCCC1	0	1	0	81*	1	-1	2
O=C(CN1CCN(S(=O)(=O)c2ccc(Cl)cc2)CC1)Nc1ccc2c(c1)OCCO2	0	0	4	-5	nt	-5	nt
COc1ccc(Br)cc1C(=O)N/N=C/c1cccnc1	24	-1	2	8	0	nt	nt
COc1cc(NC(=O)CN2C(=O)CN(C)C2=O)c(C)cc1[N+](=O)[O-]	0	0	-1	7	2	-2	nt
COc1ccc(-c2nc(C#N)c(NCc3cccnc3)o2)cc1OC	13	-1	-2	-3	nt	-2	nt
CCC(=O)Nc1ccc2c(c1)OC[C@@H](C)N(C(=O)NC(C)C)C[C@@H](C)[C@H](OC)CN(C)C2=O	nt	nt	nt	nt	-2	nt	nt
CC(=O)c1c(OC(=O)c2ccco2)c2ccccc2n1C	1	-1	11	74*	nt	-2	77*
CCCNC(=O)C[C@H]1CC[C@@H]2[C@H](COC[C@H](O)CN2C(=O)CC)O1	-3	nt	nt	nt	0	nt	nt
C(=N\Nc1nc2ccccc2[nH]1)/c1c[nH]c2ccccc12	nt	3	22	41*	nt	4	92*
C[C@H]1CN([C@@H](C)CO)C(=O)c2cc(NS(=O)(=O)c3cn(C)cn3)ccc2O[C@@H]1CN(C)CC1CCCCC1	7	nt	nt	nt	5	nt	nt
CCN(CC)C(=O)Cn1cc(C=C2C(=O)N(C)C(=O)N(C)C2=O)c2ccccc21	-2	-1	0	7	0	2	nt
CN1C(=O)NC(c2ccccc2[N+](=O)[O-])C2=C1CCCC2=O (stereo not given)	-6	12*	-19	74*	-38	7	38*
Cc1nc2ccccc2n2c(O)c(CC(=O)O)cc12	-15	0	i	53*	nt	14*	5
O=[N+]([O-])c1cc(/C=N/Nc2nc3ccccc3[nH]2)c(O)cc1O	nt	0	40*	60*	1	nt	29
Cc1cc2c(N)cccc2nn1	3	-1	60*	55*	nt	3	-1
COc1cccc(CNC(=O)c2ccc(NC(=O)C3=CSCCO3)cc2)c1	48*	-3	1	61*	0	-3	-6	BioA inh-2=-7;HepG2 tox 2=18;NIH3T3 tox 5=2
SMILES	BioA inh-1	UGM FP inh	RecA splice inh	Rv3671c inh	TcdB GH inh	FadD28 FP inh	Rv3671c cf	others
CCCN(C)C[C@H]1OCCCC[C@H](C)Oc2ccc(NC(=O)CCC(F)(F)F)cc2C(=O)N([C@H](C)CO)C[C@@H]1C	3	nt	nt	nt	0	nt	nt
CC(NC(=O)CCC(=O)Nc1ccccc1O)c1ccccc1 (stereo not given)	1	0	0	-9	1	-1	nt
C[n+]1c(-c2ccccc2)c2cc(N)ccc2c2ccc(N)cc21	34	-1	2	74*	2	13*	90*
CC(C)C1C(C#N)=C(N)Oc2n[nH]c(-c3ccc4ccccc4c3)c21 (stereo not given)	0	0	3	-37	nt	-12	nt
COCC#Cc1cnc2c(c1)C(=O)N([C@H](C)CO)C[C@H](C)[C@H](CN(C)C(C)=O)O2	-2	nt	nt	nt	-3	nt	nt
O=C(CSc1nc2ccc(Cl)cc2[nH]1)NC1CCCc2ccccc21 (stereo not given)	nt	2	4	-12	4	-4	nt
COc1ccc2c3c(n(C)c2c1)[C@H](CO)N(Cc1ccc2c(c1)OCO2)CC31CN(C(=O)C2CC2)C1	nt	nt	nt	nt	0	nt	nt
Cc1nn(Cc2ccccc2)c(C)c1NC(=O)c1ccc([N+](=O)[O-])cc1[N+](=O)[O-]	-1	-3	-5	166*	0	-5	-7
CCOc1ccc2nc(NC3=NC(C)(C)C=C(C)N3)nc(C)c2c1	-3	-3	2	5	nt	0	nt
CO[C@H]1CN(C)C(=O)c2cc(NC(=O)Nc3cccc(F)c3)ccc2OC[C@H](C)N(C(C)=O)C[C@@H]1C	-1	nt	nt	nt	-1	nt	nt
Cc1cccc2c(=O)oc(-c3ccccc3Cl)nc12	-1	1	0	51*	1	0	72*
O=S(=O)(NC[C@@H]1CC[C@@H]2[C@@H](CN2Cc2ccccc2C(F)(F)F)O1)c1ccccc1	nt	nt	nt	nt	-1	nt	nt
Cc1nn(C)c(C)c1N1C(=O)c2cccc3c(N)ccc(c23)C1=O	-233	68*	nt	11	nt	4	nt	DNA intercalat=6.1*
CC1CCN(S(=O)(=O)c2ccc3[nH]c(=O)c(=O)[nH]c3c2)CC1	0	-4	1	62*	nt	-4	-3
CC(=O)c1ccccc1OC(=O)c1ccco1	-1	-4	20	10	nt	0	nt
C[C@@H]1CN([C@H](C)CO)C(=O)c2cc(-c3cccc(C#N)c3)cnc2O[C@H]1CN(C)C(=O)C1CC1	2	nt	nt	nt	0	nt	nt
Cc1cc(N)ccc1-n1c(C)ccc1C	-2	2	2	83*	nt	4	1
CC(C)(C)C1(C)OC(=O)C(=Cc2ccc(OCC(=O)Nc3ccccc3)cc2)C(=O)O1 (stereo not given)	nt	1	1	2	nt	-1	nt	DNA intercalat=>35
CC(C)Oc1ccc(CCC(=O)N/N=C/c2ccc3c(c2)OCO3)cc1	nt	3	0	38*	-1	-2	0
Cc1cc(=O)oc2cc(OCC(=O)NCCN3CCOCC3)ccc12	nt	-1	-4	3	1	-4	nt
